Results as given in PMC9911399, “Two distinct binding modes provide the RNA-binding protein RbFox with extraordinary sequence specificity”.
Substitutions are numbered along the chain they refer to; changes in the protein carry UniProt numbers. Over roughly 16,000 sequences, “ka relative to ugcaugu” has its median near 0.096; the highest 2% begin near 0.35. This is one part of a sample in which the highest values are shown more often than they occur.

T1: RBFOX1 RRM RbFoxmut (Fox-RRM*) (Homo sapiens, UniProt Q9NWB1 109-208, R118D;E147R;N151S;E152T)
T1 sequence: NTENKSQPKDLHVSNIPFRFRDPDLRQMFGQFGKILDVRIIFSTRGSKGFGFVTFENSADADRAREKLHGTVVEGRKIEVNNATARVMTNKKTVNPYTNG

B1: GUGAGUC (DNA:RNA)
RNA: GGGAGACCGGAAUUCAGAUUGUCCGUGAGUCUUAAAUCCCGUCGUAGCCACCA
DNA 1: CAATCTGAATTCCGGTCTCCC
DNA 2: TGGTGGCTACGACGGGATT
B2: UUCUCUG (DNA:RNA)
RNA: B1 RNA with G25U, G27C, A28U, G29C, C31G
DNA 1: CAATCTGAATTCCGGTCTCCC
DNA 2: TGGTGGCTACGACGGGATT
B3: UUAUUAA (DNA:RNA)
RNA: B1 RNA with G25U, G27A, A28U, G29U, U30A, C31A
DNA 1: CAATCTGAATTCCGGTCTCCC
DNA 2: TGGTGGCTACGACGGGATT
B4: UCGAGUG (DNA:RNA)
RNA: B1 RNA with G25U, U26C, C31G
DNA 1: CAATCTGAATTCCGGTCTCCC
DNA 2: TGGTGGCTACGACGGGATT
B5: CUUGCGU (DNA:RNA)
RNA: B1 RNA with G25C, G27U, A28G, G29C, U30G, C31U
DNA 1: CAATCTGAATTCCGGTCTCCC
DNA 2: TGGTGGCTACGACGGGATT
B6: AGCACGA (DNA:RNA)
RNA: B1 RNA with G25A, U26G, G27C, G29C, U30G, C31A
DNA 1: CAATCTGAATTCCGGTCTCCC
DNA 2: TGGTGGCTACGACGGGATT
B7: CCCCUGC (DNA:RNA)
RNA: B1 RNA with G25C, U26C, G27C, A28C, G29U, U30G
DNA 1: CAATCTGAATTCCGGTCTCCC
DNA 2: TGGTGGCTACGACGGGATT
B8: UGCUUGC (DNA:RNA)
RNA: B1 RNA with G25U, U26G, G27C, A28U, G29U, U30G
DNA 1: CAATCTGAATTCCGGTCTCCC
DNA 2: TGGTGGCTACGACGGGATT
B9: UGCUUGU (DNA:RNA)
RNA: GGGAGACCGGAAUUCAGAUUGUCCUGCUUGUUUAAAUCCCGUCGUAGCCACCA
DNA 1: CAATCTGAATTCCGGTCTCCC
DNA 2: TGGTGGCTACGACGGGATT
B10: CUGCUUG (DNA:RNA)
RNA: B1 RNA with G25C, A28C, G29U, C31G
DNA 1: CAATCTGAATTCCGGTCTCCC
DNA 2: TGGTGGCTACGACGGGATT
B11: UGCUGCU (DNA:RNA)
RNA: B9 RNA with U29G, G30C
DNA 1: CAATCTGAATTCCGGTCTCCC
DNA 2: TGGTGGCTACGACGGGATT
B12: CUGCUGC (DNA:RNA)
RNA: B1 RNA with G25C, A28C, G29U, U30G
DNA 1: CAATCTGAATTCCGGTCTCCC
DNA 2: TGGTGGCTACGACGGGATT
B13: UUACGGC (DNA:RNA)
RNA: B1 RNA with G25U, G27A, A28C, U30G
DNA 1: CAATCTGAATTCCGGTCTCCC
DNA 2: TGGTGGCTACGACGGGATT
B14: UUCGUUU (DNA:RNA)
RNA: B9 RNA with G26U, U28G, G30U
DNA 1: CAATCTGAATTCCGGTCTCCC
DNA 2: TGGTGGCTACGACGGGATT
B15: AAGUGAC (DNA:RNA)
RNA: B1 RNA with G25A, U26A, A28U, U30A
DNA 1: CAATCTGAATTCCGGTCTCCC
DNA 2: TGGTGGCTACGACGGGATT
B16: GAUGAAA (DNA:RNA)
RNA: B1 RNA with U26A, G27U, A28G, G29A, U30A, C31A
DNA 1: CAATCTGAATTCCGGTCTCCC
DNA 2: TGGTGGCTACGACGGGATT
B17: ACAUGUU (DNA:RNA)
RNA: B1 RNA with G25A, U26C, G27A, A28U, C31U
DNA 1: CAATCTGAATTCCGGTCTCCC
DNA 2: TGGTGGCTACGACGGGATT
B18: CCGCCUC (DNA:RNA)
RNA: B1 RNA with G25C, U26C, A28C, G29C
DNA 1: CAATCTGAATTCCGGTCTCCC
DNA 2: TGGTGGCTACGACGGGATT
B19: GUGAUUG (DNA:RNA)
RNA: B1 RNA with G29U, C31G
DNA 1: CAATCTGAATTCCGGTCTCCC
DNA 2: TGGTGGCTACGACGGGATT
B20: GUCGUGA (DNA:RNA)
RNA: B9 RNA with U25G, G26U, U28G, U31A
DNA 1: CAATCTGAATTCCGGTCTCCC
DNA 2: TGGTGGCTACGACGGGATT
B21: GGUGUGA (DNA:RNA)
RNA: B9 RNA with U25G, C27U, U28G, U31A
DNA 1: CAATCTGAATTCCGGTCTCCC
DNA 2: TGGTGGCTACGACGGGATT
B22: GGUGAUU (DNA:RNA)
RNA: B1 RNA with U26G, G27U, A28G, G29A, C31U
DNA 1: CAATCTGAATTCCGGTCTCCC
DNA 2: TGGTGGCTACGACGGGATT
B23: GUGACCG (DNA:RNA)
RNA: B1 RNA with G29C, U30C, C31G
DNA 1: CAATCTGAATTCCGGTCTCCC
DNA 2: TGGTGGCTACGACGGGATT
B24: GGUGAUG (DNA:RNA)
RNA: B1 RNA with U26G, G27U, A28G, G29A, C31G
DNA 1: CAATCTGAATTCCGGTCTCCC
DNA 2: TGGTGGCTACGACGGGATT
B25: GUGAUUC (DNA:RNA)
RNA: B1 RNA with G29U
DNA 1: CAATCTGAATTCCGGTCTCCC
DNA 2: TGGTGGCTACGACGGGATT
B26: GUGAUCG (DNA:RNA)
RNA: B1 RNA with G29U, U30C, C31G
DNA 1: CAATCTGAATTCCGGTCTCCC
DNA 2: TGGTGGCTACGACGGGATT
B27: UUGACUG (DNA:RNA)
RNA: B1 RNA with G25U, G29C, C31G
DNA 1: CAATCTGAATTCCGGTCTCCC
DNA 2: TGGTGGCTACGACGGGATT
B28: GUGAAUC (DNA:RNA)
RNA: B1 RNA with G29A
DNA 1: CAATCTGAATTCCGGTCTCCC
DNA 2: TGGTGGCTACGACGGGATT
B29: GUGACUG (DNA:RNA)
RNA: B1 RNA with G29C, C31G
DNA 1: CAATCTGAATTCCGGTCTCCC
DNA 2: TGGTGGCTACGACGGGATT
B30: GCGUGAA (DNA:RNA)
RNA: B1 RNA with U26C, A28U, U30A, C31A
DNA 1: CAATCTGAATTCCGGTCTCCC
DNA 2: TGGTGGCTACGACGGGATT
B31: ACCUAUU (DNA:RNA)
RNA: B9 RNA with U25A, G26C, U29A, G30U
DNA 1: CAATCTGAATTCCGGTCTCCC
DNA 2: TGGTGGCTACGACGGGATT

biological target: T1, RBFOX1 RRM RbFoxmut (Fox-RRM*); assay: EMSA; HiTS-Eq, 1 nM pool, 10 min; buffer printed only for the single-RNA assays: 10 mM Tris pH 7.5, 150 mM NaCl, 3.4 mM EDTA, 0.001% NP-40, 30 C; conditions: tags: His6 N-terminal (pET28a); label: 5' 32P
Outline: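 These values rest on relative association constants, computed from read-count changes of each RNA species versus the control reaction and normalised to the cognate motif. Reads came from free RNA recovered by 8% native PAGE after purified RbFox RRM (wild type or mutant) at increasing concentrations was equilibrated for 10 min in 50 µL with 1 nM of a 5′-radiolabelled pool with 7 randomized nucleotides and DNA-annealed flanks.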

Row | Binder | binding signal
1 | B1 | 0.138 KA relative to UGCAUGU
2 | B2 | 0.0908 KA relative to UGCAUGU
3 | B3 | 0.0751 KA relative to UGCAUGU
4 | B4 | 0.167 KA relative to UGCAUGU
5 | B5 | 0.154 KA relative to UGCAUGU
6 | B6 | 0.141 KA relative to UGCAUGU
7 | B7 | 0.0955 KA relative to UGCAUGU
8 | B8 | 0.264 KA relative to UGCAUGU
9 | B9 | 0.428 KA relative to UGCAUGU
10 | B10 | 0.423 KA relative to UGCAUGU
11 | B11 | 0.12 KA relative to UGCAUGU
12 | B12 | 0.126 KA relative to UGCAUGU
13 | B13 | 0.0823 KA relative to UGCAUGU
14 | B14 | 0.112 KA relative to UGCAUGU
15 | B15 | 0.0758 KA relative to UGCAUGU
16 | B16 | 0.0758 KA relative to UGCAUGU

Row | Binder | binding signal
17 | B17 | 0.127 KA relative to UGCAUGU
18 | B18 | 0.0617 KA relative to UGCAUGU
19 | B19 | 0.454 KA relative to UGCAUGU
20 | B20 | 0.126 KA relative to UGCAUGU
21 | B21 | 0.112 KA relative to UGCAUGU
22 | B22 | 0.0776 KA relative to UGCAUGU
23 | B23 | 0.162 KA relative to UGCAUGU
24 | B24 | 0.412 KA relative to UGCAUGU
25 | B25 | 0.159 KA relative to UGCAUGU
26 | B26 | 0.32 KA relative to UGCAUGU
27 | B27 | 0.243 KA relative to UGCAUGU
28 | B28 | 0.42 KA relative to UGCAUGU
29 | B29 | 0.387 KA relative to UGCAUGU
30 | B30 | 0.119 KA relative to UGCAUGU
31 | B31 | 0.107 KA relative to UGCAUGU
